Laboratory results as given in PubChem BioAssay AID1159580 (chemical genetic matrix, 2015).
Hit rate of the full screen: of about 5,500 compounds, about 2,000 (36%) were called active. Not shown: some 18% with an inconclusive outcome. Cut-off read from the data, not from the text of the source: active = normalized growth mostly below about 0.91 (no sharp cut-off); inconclusive = no clear call, values can overlap the other calls; inactive = mostly above about 0.92. The list shows a part of the results.

Test: chemical genetic growth profiling, strain panel (AID 1159580);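 note: tested at 20 µM; growth read once vehicle control cultures reached saturation at 30 °C; 1 = growth at the plate median or of vehicle wells; lower values mean less growth of the strain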
Details: S. cerevisiae deletion strains, growth OD

Measured: normalized growth

CC(C)(C)NCC(O)c1cc(Cl)c(N)c(Cl)c1 (centres undefined)
inactive: locus YAL013W, strain DEP1, stronger effect = lower value 1.01 | locus YAL021C, strain ccr4, stronger effect = lower value 0.985 | locus YAL026C, strain drs2, stronger effect = lower value 1 | locus YAL030W, strain snc1, stronger effect = lower value 1 | locus YBL061C, strain skt5, stronger effect = lower value 1 | locus YBR009C, strain hhf1, stronger effect = lower value 1 | locus YBR021W, strain FUR4, stronger effect = lower value 1 | locus YBR023C, strain chs3, stronger effect = lower value 1 | locus YBR171W, strain sec66, stronger effect = lower value 1 | locus YBR229C, strain ROT2, stronger effect = lower value 1.01 | locus YBR231C, strain swc5, stronger effect = lower value 0.992 | locus YBR279W, strain paf1, stronger effect = lower value 1.01 | locus YCL011C, strain gbp2, stronger effect = lower value 1.01 | locus YCL016C, strain dcc1, stronger effect = lower value 0.998 | locus YCL029C, strain bik1, stronger effect = lower value 0.993 | locus YCL061C, strain MRC1, stronger effect = lower value 1.01 | locus YCL069W, strain vba3, stronger effect = lower value 0.992 | locus YCR088W, strain abp1, stronger effect = lower value 0.998 | locus YDL005C, strain med2, stronger effect = lower value 0.996 | locus YDL035C, strain GPR1, stronger effect = lower value 1.01 | locus YDL040C, strain nat1, stronger effect = lower value 0.988 | locus YDL074C, strain BRE1, stronger effect = lower value 1 | locus YDL101C, strain DUN1, stronger effect = lower value 1.01 | locus YDL134C, strain PPH21, stronger effect = lower value 1.02 | locus YDL185W, strain tfp1, stronger effect = lower value 1 | locus YDL192W, strain arf1, stronger effect = lower value 1 | locus YDR001C, strain nth1, stronger effect = lower value 0.995 | locus YDR069C, strain doa4, stronger effect = lower value 0.989 | locus YDR101C, strain arx1, stronger effect = lower value 0.983 | locus YDR137W, strain rgp1, stronger effect = lower value 1 | locus YDR150W, strain NUM1, stronger effect = lower value 1.02 | locus YDR159W, strain sac3, stronger effect = lower value 0.978 | locus YDR162C, strain NBP2, stronger effect = lower value 1 | locus YDR195W, strain ref2 0.961 | locus YDR297W, strain sur2, stronger effect = lower value 1 | locus YDR318W, strain mcm21, stronger effect = lower value 0.994 | locus YDR334W, strain swr1, stronger effect = lower value 1 | locus YDR335W, strain msn5, stronger effect = lower value 0.994 | locus YDR388W, stronger effect = lower value 0.992 | locus YDR392W, strain spt3, stronger effect = lower value 0.876 | locus YDR502C, strain sam2, stronger effect = lower value 1.01 | locus YEL003W, strain gim4, stronger effect = lower value 1 | locus YEL037C, strain rad23, stronger effect = lower value 0.998 | locus YEL061C, strain CIN8 (second series), stronger effect = lower value 1 | locus YEL061C, strain CIN8, stronger effect = lower value 1.01 | locus YER015W, strain faa2, stronger effect = lower value 0.999 | locus YER016W, strain bim1, stronger effect = lower value 1 | locus YER110C, stronger effect = lower value 0.998 | locus YER111C, strain swi4, stronger effect = lower value 1.01 | locus YER155C, strain BEM2 (second series), stronger effect = lower value 1.01 | locus YER155C, strain BEM2, stronger effect = lower value 1.02 | locus YER167W, strain BCK2, stronger effect = lower value 1.01 | locus YFR010W, strain ubp6, stronger effect = lower value 0.994 | locus YGL078C, strain dbp3, stronger effect = lower value 1.01 | locus YGL086W, strain mad1, stronger effect = lower value 0.997 | locus YGL167C, strain pmr1, stronger effect = lower value 1 | locus YGL173C, strain kem1, stronger effect = lower value 0.996 | locus YGL227W, strain vid30, stronger effect = lower value 1 | locus YGL240W, strain doc1, stronger effect = lower value 0.98 | locus YGL248W, strain PDE1, stronger effect = lower value 1 | locus YGL253W, strain hxk2, stronger effect = lower value 0.984 | locus YGR078C, strain PAC10, stronger effect = lower value 1.01 | locus YGR135W, strain pre9, stronger effect = lower value 1.01 | locus YGR229C, strain SMI1, stronger effect = lower value 1.01 | locus YGR252W, strain gcn5, stronger effect = lower value 1.04 | locus YHR013C, strain ard1, stronger effect = lower value 0.983 | locus YHR027C, strain rpn1, stronger effect = lower value 0.994 | locus YHR030C, strain SLT2, stronger effect = lower value 1.01 | locus YHR079C, strain IRE1 (second series), stronger effect = lower value 1 | locus YHR094C, strain hxt1, stronger effect = lower value 1 | locus YHR129C, strain ARP1, stronger effect = lower value 1.02 | locus YHR142W, strain chs7, stronger effect = lower value 0.997 | locus YHR200W, strain rpn10, stronger effect = lower value 1 | locus YIL066C, strain RNR3, stronger effect = lower value 1.01 | locus YIL073C, strain SPO22, stronger effect = lower value 1 | locus YIL125W, strain kgd1, stronger effect = lower value 1 | locus YIR030C, strain dcg1, stronger effect = lower value 0.995 | locus YJL092W, strain hpr5, stronger effect = lower value 0.997 | locus YJL095W, strain BCK1 (second series), stronger effect = lower value 1 | locus YJL095W, strain BCK1, stronger effect = lower value 1.01 | locus YJL115W, strain asf1, stronger effect = lower value 1 | locus YJL129C, strain trk1, stronger effect = lower value 0.996 | locus YJL134W, strain LCB3, stronger effect = lower value 1.01 | locus YJL154C, strain vps35, stronger effect = lower value 1 | locus YJL164C, strain tpk1, stronger effect = lower value 1 | locus YJL166W, strain qcr8, stronger effect = lower value 0.991 | locus YJL168C, strain set2, stronger effect = lower value 0.992 | locus YJL187C, strain SWE1 (second series), stronger effect = lower value 1.01 | locus YJL187C, strain SWE1, stronger effect = lower value 1
